aSyn 5UTR act – Activators working through SNCA 5'UTR binding (MLPCN). alpha-synuclein 5'UTR reporter, activators screen. activity score, % (tested at 7.5 µM), hits read low. 7.1% of 300,000 active; in the data active = activity score below about -60%
A number is an active result; 0 = inactive. Not all results are given here.

SMILES	aSyn 5UTR act
Cc1ccc(-n2cc3c(=O)n(C)c(=O)n(C)c3c2)cc1C	-107.4
Nc1ccccc1C(=O)NNC1=C(C(=O)C(F)(F)F)CCC1	-278
COc1cccc(NC(=O)N2CCc3ccccc3C2)c1	-104
O=C(Nc1ccc2c(c1)OCO2)N1CCN(c2ncc(C(F)(F)F)cc2Cl)CC1	-104
O=C(N/N=C/c1ccc(O)cc1O)c1ccc(CN2C(=O)c3cccc4cccc2c34)cc1	0
S=C(N/N=C/c1ccc(Cl)cc1)N1CCOCC1	-69
COc1cccc(C(=O)Nc2ccc3nc4n(c(=O)c3c2)CCCC4)c1	-76
CC(C)CN=CC1=C(O)c2ccccc2C1=O	-83
O=C1c2ccccc2C(=O)N1CCOc1ccccc1Br	-71
CCSc1nc2c(cnn2-c2ccccc2)c(=O)n1N	-105
N#Cc1c(NC(=S)NC(=O)c2ccccc2)sc2c1CCCC2	-96
COc1c(C(=O)NCCSC(C)(C)C)ccc2ccccc12	-62
O=C(OCc1nc2ccccc2s1)C1CCN(C2=NS(=O)(=O)c3ccccc32)CC1	-98
COc1cc(/C=C2/CC/C(=C/c3ccc(O)c(OC)c3)C2=O)ccc1O	-71
COc1ccc(NC(=O)Nc2cc(C)ccc2F)cc1OC	-77
Cc1cccc(CSc2nnc(-c3ccco3)o2)c1	-64
CC(C)(C)c1nnc(NC(=O)c2ccc3c(c2)OCO3)s1	-191
Fc1cccc(NC(=S)NCc2ccccn2)c1	-94
Cc1ccc(C(=O)NC2=NCCS2)cc1	-118
CCC(NC(=O)c1ccccc1NC(=O)c1ccc(OC)cc1)C(=O)N1CCCC1 (centres undefined)	-69
O=C(Nc1nc2ccc(Cl)cc2s1)C1CCCO1 (centres undefined)	-127
O=C(c1ccc(-c2nnc(-c3ccccc3)o2)cc1)N1CCCCCC1	-68
COC(=O)c1cc(-c2ccc(OC)cc2)n[nH]1	-103.2
CC(C)COc1ccc(-c2nnc(-c3ccco3)o2)cc1	0
CCOC(=O)c1ccc(-c2cccc(C(F)(F)F)c2)nc1C	-122
SMILES	aSyn 5UTR act
Cc1ccccc1Cn1cc(NC(=O)c2noc(C(C)C)c2[N+](=O)[O-])cn1	0
COc1ccc(NC(=O)C(=O)N/N=C\c2ccc(CNC(=O)C(=O)Nc3ccc(C)c(C)c3)o2)c(OC)c1	0
O=C(c1ccco1)N1CCN(Cc2ccccc2Br)CC1	-78
Cc1nc2ccc(NC(=O)c3cccs3)cc2s1	-132
Cc1nc2cc(NC(=O)Nc3ccc(Br)cc3)ccc2o1	-192
Cn1c(SCc2ccc(F)cc2)nnc1-c1ccccn1	-168.4
Cc1ccc(-n2c(C)cc(C(=O)CSc3nncs3)c2C)cc1	-171.6
CC(C)(C)C(=O)NC(=S)Nc1ccccc1F	-72.4
Cc1cnnc2ccc3c(no[n+]3[O-])c12	-93
c1ccc(CCc2nc(-c3ccccc3)no2)cc1	-192
CC1=NN(c2ccc(C)cc2)C(=O)/C1=C\c1ccc(Br)s1	-66
CCOC(=O)C1CCN(C(=O)/C=C/c2cccs2)CC1	-70
Cn1c(=O)c2c(nc(NCC3CCCC(CN)C3)n2Cc2ccc(Cl)cc2Cl)n(C)c1=O (centres undefined)	-84
CCOC(=O)CN1C(=O)S/C(=C/c2ccc3c(c2)n(C)c(=O)n3C)C1=O	-155
CCOc1ccc(OCc2ccc(C(=O)NCc3ccncc3)o2)cc1	-67
O=C(/C=C/c1ccccc1)Nc1ccc(Br)cn1	-125
CCN1CCN(c2ccc(NC(=O)c3ccccc3F)cc2Cl)CC1	-136
CC1(C)Cc2c(sc(NC(=O)COc3cccc4ccccc34)c2C#N)C(C)(C)N1	0
N#Cc1cc2cc3c(cc2nc1SCC(=O)N1CCOCC1)OCCO3	0
CCn1cnc2sc(C(=O)Nc3ccc4c(c3)OCO4)c(C)c2c1=O	-145.1
COc1cc(/C=N/NC(=O)c2cccc(C)c2)ccc1OCC(=O)Nc1ccccc1	-128
CC(C)[C@H](NC(=O)c1cccc(S(=O)(=O)N2CCOCC2)c1)C(=O)Nc1nc2ccccc2s1	-71.5
N/C(=N\OC(=O)Cc1ccccc1)c1cccc(Br)c1	-72
O=C(Nc1ccccc1O)c1ccc(NC(=O)C2CC2)cc1	-805
N=c1c(C(=O)NCCN2CCOCC2)cc2c(=O)n3ccccc3nc2n1CCc1ccccc1	-83
SMILES	aSyn 5UTR act
Cc1ccc2nc(NC(=S)NC(=O)c3ccc(OC(C)C)cc3)sc2c1	-107
Cc1c(C(=O)N2CCN(C)CC2)oc2ccc(Br)cc12	-104
Nc1ccccc1NC(=O)c1ccccc1N	-139
O=C(CSc1ncn[nH]1)Nc1ccc2c(c1)OCCO2	-61.6
O=C(COc1ccccc1)Nc1nc2c(s1)CCCC2	-87.8
O=C(Nc1cccc(-c2nc3ccccc3s2)c1)C1=COCCO1	-81.5
Cc1csc(Nc2nc(N)c(C(=O)Nc3ccccc3)o2)n1	-131
COc1ccc2cc(-c3nc4ccccc4n3C)c(=O)oc2c1	-209
CCOC(=O)c1[nH]c2ccc(OC)cc2c1C	-122
Cc1ccccc1Nc1nc2ccccc2s1	-220
Cc1nc2cc(NC(=O)c3ccc([N+](=O)[O-])s3)ccc2s1	0
Cc1ccc(-c2nn3c(C)nnc3s2)cc1NC(=O)c1cccs1	-64.1
CCN(C)c1ccc(/C=N\n2nnnc2N)cc1	-114.8
O=C(CSc1nnc2sc3ccccc3n12)c1ccco1	-118
Cc1ccc2[nH]c(-c3cccc(F)c3)cc(=O)c2c1	0
CC1CCC/C(=C\Nc2ccc(O)cc2)C1=O (centres undefined)	-116
O=C(Nc1ccc(Br)cc1)C1OCCc2ccccc21 (centres undefined)	-84
CC(=O)c1sc(NC(=O)c2ccc(C)c(C)c2)nc1C	-86.3
CC1CCC(NC(=O)CCNS(=O)(=O)c2ccccc2)CC1 (centres undefined)	-62
Cc1cccc(C(=O)OCC(=O)c2ccc3c(c2)OCO3)c1O	-153
O=C(CCn1nnc2ccccc21)N1CCN(c2ccccc2)CC1	-119
O=C(Nc1ccccn1)c1ccc(Br)s1	-191
COc1ccc(OCc2nc(N)nc(Nc3ccc(C)cc3)n2)cc1	-68.7
Cc1ccc(O)c(N=CC2=C(O)c3ccccc3C2=O)c1	-156.2
Cc1ccc(-n2[nH]c(=O)c(-c3ccccn3)c2C)cc1	0
SMILES	aSyn 5UTR act
COc1ccc(S(=O)(=O)Nc2cc3c(C(C)=O)c(C)oc3c3ccccc23)cc1	0
CCOC(=O)C1CCN(c2ncnc3c(C)csc23)CC1	-69
CN(C(=O)COc1ccccc1C(=O)NCCc1ccccc1)c1ccccc1	-98
N/C(=N\OC(=O)c1cc([N+](=O)[O-])ccc1Cl)c1cccnc1	0
CCOC(=O)c1ccc(NC(=O)C2CCCN(c3cnccn3)C2)cc1 (centres undefined)	-88
CC1CCN(Cc2nc(-c3ccccc3)no2)CC1	-190.3
COc1cc(/C=N/NC(=O)Nc2ccccc2)ccc1OC(C)=O	-188
CCn1nccc1C(=O)Nc1ccc(C)c(C)c1	-178
CN(C)Cc1c(-c2ccc(Cl)cc2)nc2ccccn12	-151
O=C(Nc1ccccc1)c1cnc2ccccc2n1	-116.0

Screening data deposited in PubChem by Broad Institute.
